Experiment [1] in a line: qHTS assay to identify aromatase inhibitors - cell viability counter screen (AID 743084).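 Further: cells stimulated with testosterone during compound exposure; nearly all actives have a fitted effect of over 55% in size.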 A general note: Quantitative high-throughput screening tests each substance at several concentrations.
Experiment [2] has as its target Aryl hydrocarbon receptor (Homo sapiens) (UniProt P35869). As to the kind of experiment: qHTS assay to identify small molecule that activate the aryl hydrocarbon receptor (AhR) signaling pathway (AID 743085).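 Further: HG2L7.5c1 human HepG2 liver cells with stably integrated DRE-driven firefly reporter; series mostly up to about 70 µM; nearly all actives have a fitted effect of over 15% in size.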 A digest of the protocol:
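Reporter assay in engineered HepG2 line HG2L7.5c1, whose plasmid carries twenty dioxin responsive elements upstream of firefly luciferase. Treatment lasted 24 h at 37C; ONE-Glo luminescence gauged induction.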

Experiment [3] concerns the target Peroxisome proliferator-activated receptor gamma (Homo sapiens) (UniProt P37231). Kind of experiment: qHTS assay to identify small molecule antagonists of the peroxisome proliferator-activated receptor gamma (PPARg) signaling pathway (AID 743191; calls by dose curve; further: series mostly up to about 63 µM; nearly all actives have a fitted effect of over 30% in size). An outline of the steps:
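GeneBLAzer PPARg UAS-bla HEK293H cells carrying a UAS-driven beta-lactamase reporter were plated at 3000 cells/well, preincubated 5 h at 37C, then given compound for 17 h at 37C; LiveBLAzer B/G FRET substrate was read after 1 h at room temperature.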

Experiment [4] is described as follows: qHTS assay for small molecule agonists of the antioxidant response element (ARE) signaling pathway (AID 743202; active means well fitted activation curve with a large enough effect in the signal ratio in the repeat runs, not every such curve was filed as active; the % refers to the signal ratio; further: potency means the concentration at half of the fitted maximal effect). A digest of the protocol:
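Read-out: LiveBLAzer B/G FRET substrate fluorescence after 2 h at room temperature, following 16 h compound treatment at 37 C of HepG2 cells carrying an ARE-driven beta-lactamase reporter.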

A short description of experiment [5]: qHTS assay for small molecule agonists of the antioxidant response element (ARE) signaling pathway - cell viability counter screen (AID 743203; calls by dose curve; further: nearly all actives have a fitted effect of over 55% in size). A digest of the protocol:
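Compounds in DMSO were pinned onto ARE-bla HepG2 cells plated 5 hrs earlier at 2,000 cells/well. Sixteen hours later at 37C/5% CO2, CellTiter-Glo was added and luminescence measured after 30 min at room temperature.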

The nature of experiment [6]: qHTS assay for small molecule activators of the heat shock response signaling pathway - cell viability counter screen (AID 743209). Further: nearly all actives have a fitted effect of over 50% in size. An outline of the steps:
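Counter screen for cytotoxicity in HeLa HSE-bla reporter cells. Treatment was 5 h at 37 C; viability was detected by luminescent ATP assay (CellTiter-Glo) in the same wells as the beta-lactamase read.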

A short description of experiment [7]: qHTS assay for small molecule activators of the heat shock response signaling pathway (AID 743210; active means well fitted activation curve with a large enough effect in the signal ratio in the repeat runs, with a control signal flat, not every such curve was filed as active; the % refers to the signal ratio; further: series mostly up to about 63 µM). An outline of the steps: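 HSE-bla HeLa cells (beta-lactamase reporter under heat shock response elements) were exposed to compounds for 5 h at 37 C, then loaded with LiveBLAzer B/G FRET substrate for 2.5 h at room temperature before fluorescence reading.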
Experiment [8] can be described thus: qHTS assay to identify small molecule agonists of the peroxisome proliferator-activated receptor delta (PPARd) signaling pathway - cell viability counter screen (AID 743211). Further: nearly all actives have a fitted effect of over 55% in size. A digest of the protocol:
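Multiplexed format: after the 2 h room-temperature LiveBLAzer B/G FRET step, CellTiter-Glo was added to the same wells. Luminescence after 30 min gave cell viability; compound exposure was 17 h at 37C.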

The nature of experiment [9]: qHTS assay to identify small molecule antagonists of the peroxisome proliferator-activated receptor delta (PPARd) signaling pathway - cell viability counter screen (AID 743213). Further: nearly all actives have a fitted effect of over 50% in size. An outline of the steps: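 In this counter screen, HEK293H cells carrying a UAS-beta-lactamase reporter are co-treated with test compounds and 300 nM L165041 (final) for 17 h at 37 C; cell viability is quantified by CellTiter-Glo luminescence.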

In experiment [10] the target is Bile acid receptor (Homo sapiens) (UniProt Q96RI1). As to the kind of experiment: qHTS assay to identify small molecule antagonists of the farnesoid-X-receptor (FXR) signaling pathway (AID 743217; active means well fitted inhibition curve with a large enough effect in the signal ratio in the repeat runs, not every such curve was filed as active; the % refers to the signal ratio). An outline of the steps: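 In this cell-based antagonist screen, inhibition of CDCA-driven (50 uM final) UAS-beta-lactamase expression in HEK 293T cells was measured by FRET fluorescence following 16 h compound exposure at 37 °C.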
Chain of Bile acid receptor (Homo sapiens) (Q96RI1 whole entry, looked up): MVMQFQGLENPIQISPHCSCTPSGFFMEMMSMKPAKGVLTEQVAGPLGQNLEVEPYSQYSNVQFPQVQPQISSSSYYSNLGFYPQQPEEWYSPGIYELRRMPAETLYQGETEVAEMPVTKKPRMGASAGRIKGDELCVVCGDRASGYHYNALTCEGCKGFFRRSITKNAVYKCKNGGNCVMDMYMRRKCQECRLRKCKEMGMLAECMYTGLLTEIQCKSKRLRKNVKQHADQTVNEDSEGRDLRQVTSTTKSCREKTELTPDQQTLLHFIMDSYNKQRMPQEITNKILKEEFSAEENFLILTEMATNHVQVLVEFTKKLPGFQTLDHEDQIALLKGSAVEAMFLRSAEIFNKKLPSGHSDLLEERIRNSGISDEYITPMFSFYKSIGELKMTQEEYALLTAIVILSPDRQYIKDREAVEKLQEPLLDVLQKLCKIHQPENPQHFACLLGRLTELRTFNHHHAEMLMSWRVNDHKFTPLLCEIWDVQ

A short description of experiment [11]: qHTS assay to identify small molecule agonists of the farnesoid-X-receptor (FXR) signaling pathway - cell viability counter screen (AID 743218). Further: nearly all actives have a fitted effect of over 45% in size. A digest of the protocol: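 After 16 h at 37 C with test compounds, FXR-bla HEK 293T cells were given LiveBLAzer B/G substrate for 2 h at RT and then CellTiter-Glo; luminescence was taken after 30 min.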
Experiment [12] addresses Bile acid receptor (Homo sapiens) (UniProt Q96RI1). As to the kind of experiment: qHTS assay to identify small molecule agonists of the farnesoid-X-receptor (FXR) signaling pathway (AID 743220; active means well fitted activation curve with a large enough effect in the signal ratio in the repeat runs, not every such curve was filed as active; the % refers to the signal ratio). A digest of the protocol: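 Beta-lactamase reporter under UAS control in GeneBLAzer FXR HEK 293T cells (5000/well) measured with LiveBLAzer FRET substrate after 2 h at room temperature. Compound exposure lasted 16 h at 37C.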

The nature of experiment [13]: qHTS assay to identify small molecule antagonists of the farnesoid-X-receptor (FXR) signaling pathway - cell viability counter screen (AID 743221; active means well fitted cell-killing curve with a large enough effect in the repeat runs, not every such curve was filed as active; further: nearly all actives have a fitted effect of over 50% in size). An outline of the steps: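 CellTiter-Glo, 30 min RT, luminescence; same wells as the LiveBLAzer FRET read. Cells: FXR-UAS-bla HEK 293T. Treatment: compound with chenodeoxycholic acid 50 uM final, 16 h at 37 C.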
Experiment [14] addresses Vitamin D3 receptor (Homo sapiens) (UniProt P11473). As to the kind of experiment: qHTS assay to identify small molecule antagonists of the vitamin D receptor (VDR) signaling pathway (AID 743223; active means well fitted inhibition curve with a large enough effect in the signal ratio in the repeat runs, not every such curve was filed as active; the % refers to the signal ratio). An outline of the steps:
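After VDR-bla cells are plated and left 4 h at 37C, DMSO-dissolved compounds and 3 nM (final) calcitriol agonist are added. Incubation continues 16 h at 37C; FRET beta-lactamase substrate then develops 2 h at room temperature.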

The nature of experiment [15]: qHTS assay to identify small molecule that activate the aryl hydrocarbon receptor (AhR) signaling pathway - cell viability counter screen (AID 743086).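 Further: HepG2 liver cells carrying the AhR DRE luciferase reporter; series mostly up to about 70 µM; nearly all actives have a fitted effect of over 45% in size.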 An outline of the steps: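 HepG2-AhR-luc (HG2L7.5c1) cells, 4000/well, were preincubated 5 h at 37C, exposed to compound in qHTS format for 24 hr at 37C, then given CellTiter-Fluor for 30 min; viability was read as fluorescence in the reporter wells.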

Experiment [16] deals with Peroxisome proliferator-activated receptor gamma (Homo sapiens) (UniProt P37231). Kind of experiment: qHTS assay to identify small molecule agonists of the peroxisome proliferator-activated receptor gamma (PPARg) signaling pathway (AID 743094; active means well fitted activation curve with a large enough effect in the signal ratio in the repeat runs, not every such curve was filed as active; the % refers to the signal ratio). A digest of the protocol: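 Following 5 h plating at 37C, PPARg-bla HEK293H cells receive compound or DMSO for 17 h; fluorescence intensity is recorded after LiveBLAzer B/G loading for 1 h at room temperature.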
Chain of Peroxisome proliferator-activated receptor gamma (Homo sapiens) (P37231 whole entry, looked up): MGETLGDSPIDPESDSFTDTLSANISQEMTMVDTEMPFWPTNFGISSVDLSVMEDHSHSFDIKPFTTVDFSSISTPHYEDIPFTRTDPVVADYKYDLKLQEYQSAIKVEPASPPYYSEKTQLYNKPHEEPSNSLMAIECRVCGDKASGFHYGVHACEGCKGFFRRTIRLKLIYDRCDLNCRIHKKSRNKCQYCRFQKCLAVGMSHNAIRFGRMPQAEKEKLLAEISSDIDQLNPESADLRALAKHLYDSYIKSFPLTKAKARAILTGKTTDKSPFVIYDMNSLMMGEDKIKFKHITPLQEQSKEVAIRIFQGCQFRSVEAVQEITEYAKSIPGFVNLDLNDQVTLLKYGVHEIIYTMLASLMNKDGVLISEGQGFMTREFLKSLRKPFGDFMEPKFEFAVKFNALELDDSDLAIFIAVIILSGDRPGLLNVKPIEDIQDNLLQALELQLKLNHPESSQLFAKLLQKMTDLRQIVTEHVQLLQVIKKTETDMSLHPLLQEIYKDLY

Experiment [17] can be described thus: qHTS assay to identify small molecule antagonists of the peroxisome proliferator-activated receptor gamma (PPARg) signaling pathway - cell viability counter screen (AID 743194). Further: nearly all actives have a fitted effect of over 55% in size. To be noted: Potency: co-treated with 50 nM rosiglitazone. A digest of the protocol:
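PPARg-UAS-bla HEK293H cells were plated, rested 5 h at 37 C, then treated with compounds plus rosiglitazone (50 nM final) for 17 h at 37 C; viability was then read by CellTiter-Glo luminescence after 30 min at room temperature.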

For experiment [18], the target named is Vitamin D3 receptor (Homo sapiens) (UniProt P11473). Kind of experiment: qHTS assay to identify small molecule agonists of the vitamin D receptor (VDR) signaling pathway (AID 743222; calls by dose curve). A digest of the protocol:
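VDR-bla cells were seeded, left 4 h, treated with compounds in DMSO for 16 h, incubated 2 h at RT with B/G FRET substrate, and read for fluorescence.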

Experiment [19] deals with Peroxisome proliferator-activated receptor delta (Homo sapiens) (UniProt Q03181). As to the kind of experiment: qHTS assay to identify small molecule agonists of the peroxisome proliferator-activated receptor delta (PPARd) signaling pathway (AID 743212; calls by dose curve). A digest of the protocol: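 GeneBLAzer PPARd UAS-bla HEK293H cells (beta-lactamase reporter under UAS control), plated and rested 5 h at 37 C, then exposed to compounds in DMSO at 37 C; LiveBLAzer B/G FRET substrate added, 2 h room temperature, fluorescence read.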
Chain of Peroxisome proliferator-activated receptor delta (Homo sapiens) (Q03181 whole entry, looked up): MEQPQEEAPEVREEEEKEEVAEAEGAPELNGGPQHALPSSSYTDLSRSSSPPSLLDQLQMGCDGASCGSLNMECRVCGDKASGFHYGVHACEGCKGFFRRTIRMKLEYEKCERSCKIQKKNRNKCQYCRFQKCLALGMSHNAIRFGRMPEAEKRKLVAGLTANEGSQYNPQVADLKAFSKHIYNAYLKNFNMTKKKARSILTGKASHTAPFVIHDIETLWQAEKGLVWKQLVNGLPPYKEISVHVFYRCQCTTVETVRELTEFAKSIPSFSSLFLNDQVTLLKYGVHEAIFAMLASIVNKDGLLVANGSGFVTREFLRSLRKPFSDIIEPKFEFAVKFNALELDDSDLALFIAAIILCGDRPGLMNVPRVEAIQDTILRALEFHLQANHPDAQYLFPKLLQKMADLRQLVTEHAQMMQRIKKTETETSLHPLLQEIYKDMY

For experiment [20] the target is unchanged. As to the kind of experiment: qHTS assay to identify small molecule antagonists of the peroxisome proliferator-activated receptor delta (PPARd) signaling pathway (AID 743215; active means well fitted inhibition curve with a large enough effect in the signal ratio in the repeat runs, not every such curve was filed as active; the % refers to the signal ratio;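 further: cells stimulated with agonist L165041 at 300 nM final during compound exposure; series mostly up to about 62 µM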). A digest of the protocol: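 With L165041 present at 300 nM final, compounds were incubated 17 h at 37 C on PPARd UAS-bla HEK293H cells. A FRET-based beta-lactamase substrate was then applied for 2 h at room temperature and fluorescence intensity recorded.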

Records with an inconclusive call do not appear. The source made the active and inactive calls. Unless noted, the call rests on the fitted dose curve; in most records, active means well fitted curve in the direction sought with a large enough effect in the repeat runs; inconclusive means weak or mixed curves; inactive means no such curve, though single readings can be large; an effect the other way counts as inactive or inconclusive.

Chain of Vitamin D3 receptor (Homo sapiens) (P11473 whole entry, looked up): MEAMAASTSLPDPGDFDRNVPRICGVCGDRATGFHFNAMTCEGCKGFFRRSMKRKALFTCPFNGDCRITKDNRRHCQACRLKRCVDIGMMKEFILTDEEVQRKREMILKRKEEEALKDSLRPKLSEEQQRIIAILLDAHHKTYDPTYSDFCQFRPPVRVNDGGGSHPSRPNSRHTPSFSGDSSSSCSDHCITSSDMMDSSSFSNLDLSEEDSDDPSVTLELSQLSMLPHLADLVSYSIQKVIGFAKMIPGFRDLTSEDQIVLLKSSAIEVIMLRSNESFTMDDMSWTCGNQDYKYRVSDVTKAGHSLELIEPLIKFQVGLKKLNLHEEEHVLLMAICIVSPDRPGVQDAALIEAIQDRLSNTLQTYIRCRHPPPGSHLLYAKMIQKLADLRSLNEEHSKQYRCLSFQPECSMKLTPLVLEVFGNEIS
Chain of Aryl hydrocarbon receptor (Homo sapiens) (P35869 whole entry, looked up): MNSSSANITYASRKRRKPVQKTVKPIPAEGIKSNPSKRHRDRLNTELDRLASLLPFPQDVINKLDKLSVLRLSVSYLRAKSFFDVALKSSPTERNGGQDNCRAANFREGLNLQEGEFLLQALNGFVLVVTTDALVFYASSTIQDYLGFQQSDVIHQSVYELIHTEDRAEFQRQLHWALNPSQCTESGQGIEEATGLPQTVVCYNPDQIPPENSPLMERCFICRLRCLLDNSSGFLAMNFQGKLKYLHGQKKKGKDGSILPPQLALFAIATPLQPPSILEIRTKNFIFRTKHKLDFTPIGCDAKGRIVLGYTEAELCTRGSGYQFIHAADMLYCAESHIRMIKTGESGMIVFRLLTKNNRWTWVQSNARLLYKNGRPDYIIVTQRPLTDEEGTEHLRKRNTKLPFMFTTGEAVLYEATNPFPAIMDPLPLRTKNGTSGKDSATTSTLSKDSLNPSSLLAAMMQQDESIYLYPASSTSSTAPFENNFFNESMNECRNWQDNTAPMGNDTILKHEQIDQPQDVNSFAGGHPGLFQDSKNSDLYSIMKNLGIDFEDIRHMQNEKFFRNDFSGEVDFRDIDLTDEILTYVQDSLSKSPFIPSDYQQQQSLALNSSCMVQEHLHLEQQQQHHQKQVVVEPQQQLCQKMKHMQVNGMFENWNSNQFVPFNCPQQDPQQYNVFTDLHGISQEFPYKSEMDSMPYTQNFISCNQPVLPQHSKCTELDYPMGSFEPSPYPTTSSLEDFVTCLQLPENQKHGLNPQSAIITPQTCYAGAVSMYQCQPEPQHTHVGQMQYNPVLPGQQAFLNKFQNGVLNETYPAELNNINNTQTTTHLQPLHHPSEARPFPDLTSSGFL

For `O=[Se]=O`, the Potency entry in [1], in experiment [2], in experiment [3], in [5], in experiment [6] and in experiment [8] was “inactive” throughout. For the same compound, the Potency result in experiment [9], in experiment [10], in [11] and in experiment [13] was “inactive” throughout. In addition, in [4], the Potency is 8.58 µM (active). The compound was classed as inactive in experiment [7], in [12] and in experiment [14].

With `C/C=C/C=O`, the Potency result in [1], in experiment [15], in experiment [16], in [3], in experiment [17] and in [5] was “inactive” each time. The Potency entry in experiment [6], in [8], in experiment [9], in [11] and in experiment [13] was “inactive” in each case. Moreover, the call in [7], in [18] and in experiment [14] was inactive.

For the compound `C=CC(=O)OC`, the Potency entry in experiment [1], in [2], in [17], in experiment [4], in experiment [5] and in experiment [6] was “inactive” in each case. Also, the Potency result in experiment [8], in experiment [9], in experiment [10], in [11] and in experiment [13] was “inactive” throughout. The compound was called inactive in experiment [7], in experiment [12] and in experiment [18].

Take `O=C=Nc1ccc(Cl)cc1`: the Potency entry in experiment [1], in experiment [15], in experiment [16], in [3], in experiment [17] and in experiment [5] was “inactive” each time. Besides, the Potency entry in [6], in [8] and in experiment [13] was “inactive” each time. The Potency in experiment [4] is 43.3 µM (active). Besides, the outcome in experiment [19] was inactive.

Regarding `CCCCNP(N)(N)=S`, the Potency result in experiment [1], in experiment [15], in experiment [16], in experiment [3], in experiment [4] and in experiment [5] was “inactive” throughout. Also, the Potency entry in experiment [6], in experiment [9], in [20], in experiment [10], in experiment [11] and in [13] was “inactive” each time. Further, the result in [7], in [19], in [12] and in experiment [14] was inactive.

Turning to `c1ccc(CN2CCNCC2)cc1`, the Potency entry in [1], in experiment [2], in experiment [17], in experiment [4], in experiment [5] and in experiment [6] was “inactive” each time. Further, the Potency result in [8], in experiment [9], in experiment [20], in [11] and in [13] was “inactive” in each case. In addition, the compound was called inactive in [19] and in experiment [14].

As for `Nc1ccc([N+](=O)[O-])cc1[N+](=O)[O-]`, the Potency entry in experiment [1], in experiment [15], in experiment [16], in experiment [17], in experiment [5] and in experiment [6] was “inactive” throughout. In addition, the Potency entry in experiment [8], in experiment [9], in experiment [20] and in experiment [13] was “inactive” each time. Besides, the result in [7], in experiment [19], in experiment [18] and in experiment [14] was inactive.

Turning to `ClCc1ccccc1`, the Potency result in experiment [1], in experiment [15], in experiment [16], in [17], in experiment [4] and in experiment [5] was “inactive” in each case. Moreover, the Potency entry in experiment [6], in [8], in experiment [9], in [20], in experiment [11] and in [13] was “inactive” in each case. Besides, the compound was classed as inactive in experiment [19] and in [14].

`O=[N+]([O-])c1cc(C(F)(F)F)cc([N+](=O)[O-])c1Cl`: the Potency entry in experiment [1], in experiment [2], in [3], in experiment [17], in [5] and in experiment [6] was “inactive” throughout. In addition, the Potency entry in experiment [8], in experiment [9], in experiment [20], in [10] and in experiment [13] was “inactive” throughout. Moreover, the result in experiment [7] and in experiment [12] was inactive.

The values are drawn from PubChem BioAssay (Tox21).
